Consider 64 compounds from PubChem BioAssay AID2540 (Sanford-Burnham Center for Chemical Genomics, 2010).

SMILES strings stand for the structures. In all, about 330,000 compounds went through this assay and about 4,100 (1.2%) were called active. This is one part of a sample in which actives are shown more often than they occur. No stated cut-off is given here; in the data, active means inhibition above about 50%; inactive means the rest.

For the assay, the target named is Sentrin-specific protease 8 (Homo sapiens) (UniProt Q96LD8). Put plainly: SENP8 protease inhibitors, primary screen, biochemical, luminescence (AID 2540). The following applies: purified SENP8, Z-RLRGG-aminoluciferin cleavage, at 10 µM, stronger effect = higher value.
Chain of Sentrin-specific protease 8 (Homo sapiens) (Q96LD8 whole entry, looked up): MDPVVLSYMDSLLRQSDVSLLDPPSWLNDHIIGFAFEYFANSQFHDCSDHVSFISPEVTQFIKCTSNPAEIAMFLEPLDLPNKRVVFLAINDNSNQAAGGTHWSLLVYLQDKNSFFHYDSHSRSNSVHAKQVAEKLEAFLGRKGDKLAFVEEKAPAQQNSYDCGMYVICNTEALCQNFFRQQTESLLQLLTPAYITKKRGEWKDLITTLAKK
For the compound `CC(=O)N(C1=C(Cl)C(=O)c2ccccc2C1=O)c1ccc(C(=O)O)cc1`, the inhibition was 61.8% (active). `O=C(Nc1ccccc1C(=O)O)c1ccc(N2C(=O)C3CC=CCC3C2=O)cc1` (centres undefined): the inhibition is 21.2% (inactive). Consider `COc1ccc(-c2csc(Nc3ccccn3)n2)cc1`, for which the inhibition was 85.4% (active). In the case of `Cc1cnc(NC(=O)c2ccccn2)s1`, the inhibition is 66.9% (active). On to `Oc1c(Cl)cc(Cl)c(Cl)c1Cc1c(O)c(Cl)cc(Cl)c1Cl`, for which the inhibition was 28.5% (inactive). For `COc1ccc(C(=O)Nc2cccc(S(C)(=O)=O)c2)cc1`, the inhibition is -4.36% (inactive). Take `Cc1cccc(NC(=O)/C=C/c2ccc3c(c2)OCO3)n1`: the inhibition is 73.5% (active). In the case of `O=C(NCC1CC1)c1onc(CSc2ccccc2)c1C(=O)NCC1CC1`, the inhibition is 1.24% (inactive). In the case of `COc1ccc(CN2CCN(C(=O)c3cc(C4CC4)nn3-c3ccccc3)CC2)cc1F` it was -8.29% (inactive); in that of `O=C(COC(=O)/C=C/c1cn(-c2ccccc2)nc1-c1cccnc1)Nc1ccc(Cl)cc1Cl`, -4.08% (inactive). In the case of `COc1ccc(-n2nnnc2-c2nc3ccccc3s2)cc1` it was 50.3% (active). As for `COc1ccc(C(=O)Nc2nc(-c3ccc(S(=O)(=O)N4CCOCC4)cc3)cs2)cc1`, the inhibition was -0.876% (inactive).

For `CCOc1ccc(N/C=C/C(=O)c2ccccc2)cc1`, the inhibition was 93.7% (active). `CCOc1ccc(-n2c(SCC(N)=O)nnc2-c2ccco2)cc1`: the inhibition is -1.84% (inactive). For `Cc1cc(C(=O)CCl)c(C)n1CC1COc2ccccc2O1` (centres undefined), the inhibition is -8.88% (inactive). For `CC(C)CCNC(=O)c1ccc2c(Cl)c3c(nc2c1)CCC3`, the inhibition was 81.1% (active). Turning to `CCOC(=O)N1CCN(C(=O)Cn2cnc3ccccc3c2=O)CC1`, the inhibition is -8.63% (inactive). Consider `O=C(O)c1c(NC(=O)N2CCCC2)sc2c1CCCC2`, for which the inhibition is -9.81% (inactive). As to `Cc1cc(=O)n2[nH]c(-c3cccc(Cl)c3)cc2n1`, the inhibition is -14% (inactive). With `O=C(Nc1nnc(C2CC2)s1)c1cc(Cl)sc1Cl`, the inhibition was -4.61% (inactive). Regarding `CC(Sc1nncn1C)C(=O)NCCC1=CCCCC1` (centres undefined), the inhibition was 5.55% (inactive).

Take `COc1ccc(SCCN2CCN(CC(C)C)CCC2=O)cc1`: the inhibition was 5.29% (inactive). Under `COc1cc(SC)ccc1C(=O)Nc1cc(C)ccn1` stands 39% (inactive). On to `Cc1ccn2cc(C(=O)NC3CCN(Cc4ccccc4)CC3)nc2c1`, for which the inhibition was 3.06% (inactive). For the compound `Cc1nc(C(=O)N2CCCC(C(=O)c3ccc(Cl)cc3)C2)cs1` (centres undefined), the inhibition was -2.8% (inactive). Consider `CCN(Cc1ccccc1)C(=O)CN1C(=S)NC(C)(C)CC1C` (centres undefined), for which the inhibition was -3.88% (inactive). On to `COc1ccc(-c2noc(CNC(=O)C(C)Oc3ccccc3)n2)cc1` (centres undefined), for which the inhibition was -0.358% (inactive). Under `O=C(O)CN1C(=O)CC(Cc2ccccc2)C1=O` (centres undefined) stands 4.48% (inactive); under `Cc1ccc(S(=O)(=O)N2CCCCC2)cc1NC(=O)c1cccnc1`, -12.3% (inactive).

Turning to `COc1ccc(/C=N/Nc2ccccc2C(=O)O)cc1`, the inhibition was 96.1% (active). With `COCc1nnc(NC(=O)c2ccc3c(c2)OCO3)s1`, the inhibition is 0.871% (inactive). Under `COc1ccccc1NC(=O)COC(=O)CNC(=O)C1CCCCC1` stands 8.04% (inactive). In the case of `COc1ccc(Nc2nc(-c3ccccc3)cs2)cc1` it was 82.8% (active).

Regarding `CNC(=O)c1cc2c(ccc3ccccc32)oc1=N`, the inhibition was -3% (inactive).

In the case of `O=C(OCC(=O)N1CCN(c2ccccc2)CC1)c1ccc([N+](=O)[O-])s1`, the inhibition is 58.1% (active). For the compound `Cc1ccc(C(=O)NNC2=Nc3cc([N+](=O)[O-])ccc3OC2)cc1`, the inhibition is -6.4% (inactive). `COc1ccc(OC)c(NC(=O)Cn2c(=O)oc3ccccc32)c1`: the inhibition was -1.75% (inactive). `COc1ccc(OC)c(-c2csc(-c3cccs3)n2)c1`: the inhibition is -5.23% (inactive). In the case of `O=S(=O)(Nc1ccc2nc(N3CCOCC3)sc2c1)c1ccccc1` it was 9% (inactive). `CCOCCc1nn2c(=O)cc(CSCC(=O)Nc3cccc(C)c3C)nc2s1`: the inhibition was -0.564% (inactive). In the case of `CCOC(=O)c1sc(N(Cc2ccccc2)C(=O)CN2C(=O)CN(C)C2=O)nc1C`, the inhibition was 5.69% (inactive). Turning to `Cc1ccc(NC(=O)Nc2nnc(-c3ccncc3)s2)cc1`, the inhibition is -9.37% (inactive). Turning to `c1ccc2[nH]c(-c3nc4ccccc4[nH]3)nc2c1`, the inhibition is 92.4% (active). As to `CC(=O)c1ccc(S(=O)(=O)NC2CC(=O)N(c3ccc4c(c3)OCCO4)C2)cc1` (centres undefined), the inhibition was -4.2% (inactive). As for `N#Cc1ccc(OCc2nnc(-c3ccc([N+](=O)[O-])cc3)o2)cc1`, the inhibition is 7.85% (inactive). For `O=C(COc1ccccc1Cl)Nc1ccc(C(=O)c2ccc(C(=O)O)cc2)cc1`, the inhibition was 2.39% (inactive). Consider `Cc1cccc(Nc2ccccc2C(=O)NCc2ccco2)c1C`, for which the inhibition was -4.58% (inactive). In the case of `Fc1ccccc1-c1cc2cc3c(cc2cn1)OCO3` it was 70.8% (active); in that of `CC(C)C(=O)Nc1cccc(C(=O)Nc2ccc3c(c2)OCO3)c1`, 1.49% (inactive).

Turning to `CCOC(=O)c1cnc2[nH]c3ccccc3n2c1=O`, the inhibition is 78.1% (active).

Consider `Cc1ccc(-n2[nH]c(C)c(/C=N/NC(=O)c3cccc([N+](=O)[O-])c3)c2=O)cc1C`, for which the inhibition is -5.78% (inactive). With `O=C(COC(=O)c1ccc(S(=O)(=O)Nc2ccccc2)cc1)NCC1CCCO1` (centres undefined), the inhibition is -2.95% (inactive). With `CC(C)C(=O)Nc1nnc(SCC(=O)N2C(C)CCCC2C)s1` (centres undefined), the inhibition is -3.68% (inactive).

Consider `CCOc1ccccc1C1CC(c2ccc(Cl)cc2)Nc2nc(N)nn21` (centres undefined), for which the inhibition was 0.924% (inactive). With `CCOC(=O)C(C)n1cnc2c(nnn2-c2cccc(OC)c2)c1=O` (centres undefined), the inhibition was -4.12% (inactive). Under `COc1ccc(/C=C2\SC(=O)N(CCC(=O)NCCCn3ccnc3)C2=O)cc1` stands -11.9% (inactive); under `CSCCC(NC(=O)COc1ccccc1)C(=O)OCCOc1ccc(Br)cc1` (centres undefined), -20.5% (inactive); under `CC(=O)Oc1ccc(-c2nc3c(C)cccc3c(=O)o2)cc1`, -1.45% (inactive). For the compound `O=C(CN1C(=O)NC2(CCOc3ccccc32)C1=O)Nc1cccc([N+](=O)[O-])c1` (centres undefined), the inhibition is 7.44% (inactive). In the case of `CCCCCc1ccc(-c2ccc(OCC)cc2)nc1` it was -5.58% (inactive); in that of `Cc1ccc(-n2ncc3c(Nc4cccc(C(=O)O)c4)ncnc32)cc1`, 90.4% (active); in that of `COc1ccccc1CCNS(=O)(=O)c1cc2c3c(c1)C(C)C(=O)N3CCC2` (centres undefined), -8.53% (inactive).

Consider `COc1ccc(OC)c2sc(NC(=O)C3COc4ccccc4O3)nc12` (centres undefined), for which the inhibition was -14.6% (inactive). As to `CC(OC(=O)CCCOc1ccccc1)C(=O)Nc1ccc(Cl)cn1` (centres undefined), the inhibition was -14.4% (inactive).

Usually inhibition stands for the drop in the measured response relative to a control, in per cent.
